# Measurements: PubChem BioAssay (EPA / NIEHS)
# Results filed as inconclusive are left out. The source made the active and inactive calls. The calls were made as follows, unless noted: active = hit-call score of the fitted dose curve at least 0.9, where 1 is the maximum; inactive = score below 0.9.
# Test: CCTE_Mundy_HCI_Cortical_Synap_Neur_Matur_NeuriteCount: CCTE's Synaptogenesis and Neurite Maturation Assay in rat cortical cells for Neurite Count, Mundy Lab (AID 2284222);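 as to outcome: exposure from day 7 to day 12 in vitro with readout at day 12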
# In short: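 Chemical exposure runs DIV 7–12 in rat cortical cultures, glia suppressed by AraC at DIV 5; measurement is at DIV 12. Imaging-derived neurite counts are fitted against DMSO baseline.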
Compound,AC50,outcome
NC(=O)c1ccc(N)nc1,18.7 µM (active),–
CC(C)[C@@H](Nc1ccc(C(F)(F)F)cc1Cl)C(=O)OC(C#N)c1cccc(Oc2ccccc2)c1 (stereo partly drawn),–,inactive
OC(Cc1ccccc1Cl)(Cn1[nH]cnc1=S)C1(Cl)CC1 (stereo not drawn),50 µM (active),–
CCOCn1c(-c2ccc(Cl)cc2)c(C#N)c(Br)c1C(F)(F)F,16.4 µM (active),–
Cc1ccccc1OP(=O)(Oc1ccccc1C)Oc1ccccc1C,–,inactive
Cc1cc(C(F)(C(F)(F)F)C(F)(F)F)ccc1NC(=O)c1cccc(I)c1C(=O)NC(C)(C)CS(C)(=O)=O,–,inactive
CNC(=O)CSP(=O)(OC)OC,–,inactive
CS(=O)(=O)c1ccc(C(=O)C2C(=O)CCCC2=O)c(Cl)c1COCC(F)(F)F,–,inactive
CC1(C)[C@H](C(=O)O[C@H](C#N)c2cccc(Oc3ccccc3)c2)[C@@H]1/C=C(\Cl)C(F)(F)F,3.48 µM (active),–

# Test: CCTE_Mundy_HCI_Cortical_Synap_Neur_Matur_CellBodySpotCount: CCTE's Synaptogenesis and Neurite Maturation Assay in rat cortical cells for Cell Body Spot Count, Mundy Lab (AID 2284223)
# In short: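 Chemicals were applied to AraC-treated rat primary cortical cells at DIV 7 and measured at DIV 12. Fixed cells were labelled for MAP2, synaptophysin and nuclei, and high-content imaging gave cell body synaptophysin spot counts per neuron relative to DMSO.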
Compound,outcome,AC50
NC(=O)c1ccc(N)nc1,inactive,–
CC(C)[C@@H](Nc1ccc(C(F)(F)F)cc1Cl)C(=O)OC(C#N)c1cccc(Oc2ccccc2)c1 (stereo partly drawn),inactive,–
OC(Cc1ccccc1Cl)(Cn1[nH]cnc1=S)C1(Cl)CC1 (stereo not drawn),inactive,–
CCOCn1c(-c2ccc(Cl)cc2)c(C#N)c(Br)c1C(F)(F)F,–,18.9 µM (active)
Cc1ccccc1OP(=O)(Oc1ccccc1C)Oc1ccccc1C,–,4.04 µM (active)
Cc1cc(C(F)(C(F)(F)F)C(F)(F)F)ccc1NC(=O)c1cccc(I)c1C(=O)NC(C)(C)CS(C)(=O)=O,inactive,–
CNC(=O)CSP(=O)(OC)OC,inactive,–
CS(=O)(=O)c1ccc(C(=O)C2C(=O)CCCC2=O)c(Cl)c1COCC(F)(F)F,inactive,–
CC1(C)[C@H](C(=O)O[C@H](C#N)c2cccc(Oc3ccccc3)c2)[C@@H]1/C=C(\Cl)C(F)(F)F,–,3.52 µM (active)

# Test: CCTE_Mundy_HCI_hNP1_Pro_ResponderAvgInten: CCTE's Proliferation Assay in human neuroprogenitor cells, Mundy Lab (AID 2284224; active = hit-call score of the fitted dose curve at least 0.9, where 1 is the maximum;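 also: human neural progenitor cells hNP1 derived from WA09 embryonic stem cells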)
# In short: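 Human neuroprogenitors (hNP1, WA09 lineage) receive test chemical after 40 to 44 hours of attachment. A four-hour BrdU pulse begins twenty hours later, followed by fixation and high content imaging; signal is referenced to DMSO controls.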
Compound,AC50,outcome
OC(Cc1ccccc1Cl)(Cn1[nH]cnc1=S)C1(Cl)CC1 (stereo not drawn),31.6 µM (active),–
CCOCn1c(-c2ccc(Cl)cc2)c(C#N)c(Br)c1C(F)(F)F,9.2 µM (active),–
Cc1ccccc1OP(=O)(Oc1ccccc1C)Oc1ccccc1C,25.8 µM (active),–
Cc1cc(C(F)(C(F)(F)F)C(F)(F)F)ccc1NC(=O)c1cccc(I)c1C(=O)NC(C)(C)CS(C)(=O)=O,–,inactive
CC1(C)[C@H](C(=O)O[C@H](C#N)c2cccc(Oc3ccccc3)c2)[C@@H]1/C=C(\Cl)C(F)(F)F,–,inactive
